Experimental data as given in PubChem BioAssay (NCATS).
Inconclusive results are not listed. Where a call stands in place of a potency, no number is given. Calls of active or inactive are those of the source. The call rests on the fitted dose curve; in most records, active means well fitted curve in the direction sought with a large enough effect; inconclusive means small, poorly fitted or top-dose-only effect, or another doubt; inactive means no such curve, though single readings can be large; an effect the other way counts as inactive or inconclusive.

Legend:
[1] = biological target: Alpha-galactosidase A (Homo sapiens) (UniProt P06280); assay: Counterscreen for Glucocerebrosidase Inhibitors: qHTS Assay for Human alpha-Galactosidase at pH 4.5 (AID 992)
How it was run: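 Enzyme at 2 nM final was combined with compound (0.7 nM to 77 uM) and 80 uM 4-methylumbelliferyl alpha-D-galactopyranoside in 50 mM citric acid, 0.005% Tween-20, pH 4.5. After 20 min at room temperature, fluorescence was read (Ex 365/Em 440 nm); AC50 came from Hill fits.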

[2] = Cell Viability - LYMP2-017 (AID 972); further: series mostly up to about 92 µM; nearly all actives have a fitted effect of over 55% in size
How it was run: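 Human lymphoblastoid cells (2500/well) were seeded in complete medium, held 5 hr at 37 C, then exposed to compounds for 24 hr at 37 C. Intracellular ATP was read by CellTiter-Glo luminescence after 30 min at room temperature, with AC50 values from Hill-equation fits.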

[3] = Cell Viability - LYMP2-019 (AID 973); further: nearly all actives have a fitted effect of over 55% in size
How it was run: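 Human lymphoblastoid cells were seeded at 2500 cells/well, preincubated 5 hr at 37 C, then exposed to compounds for 24 hr at 37 C in complete medium. Intracellular ATP was measured by CellTiter-Glo luminescence; AC50 from Hill fits.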

[4] = Cell Viability - LYMP2-021 (AID 974);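 further: compound exposure lasts 24 hours at 37 °C; nearly all actives have a fitted effect of over 55% in size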
How it was run: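 Human lymphoblastoid cells (2500/well) were preincubated 5 hr at 37 C, then exposed to compounds for 24 hr at 37 C in complete medium. Intracellular ATP was read by CellTiter-Glo luminescence; AC50 came from Hill-equation fits of concentration-response data.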

[5] = Cell Viability - LYMP2-023 (AID 975);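 further: cellular ATP measured by luciferase luminescence as viability proxy; series mostly up to about 92 µM; nearly all actives have a fitted effect of over 55% in size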
How it was run: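 Human lymphoblastoid cells (2500/well) were preincubated 5 hr at 37 C, then exposed to compounds for 24 hr at 37 C in complete medium. Cellular ATP was read by CellTiter-Glo luminescence, and AC50 came from Hill-equation fits.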

[6] = Cell Viability - LYMP2-025 (AID 976); further: series mostly up to about 92 µM
How it was run: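 Human lymphoblastoid LYMP2-025 cells (2500/well) were pre-incubated 5 hr at 37 C, then treated with compounds for 24 hr at 37 C in complete medium. Viability was read as intracellular ATP by CellTiter-Glo luminescence; AC50 from Hill fits.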

[7] = Cell Viability - LYMP2-002 (AID 977); further: series mostly up to about 92 µM
How it was run: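 Human lymphoblastoid LYMP2-002 cells, 2500 per well, exposed to compounds for 24 h at 37 C in complete medium; viability read as intracellular ATP by CellTiter-Glo luminescence, AC50 from Hill fits.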

[8] = Cell Viability - LYMP2-006 (AID 978); further: series mostly up to about 92 µM; nearly all actives have a fitted effect of over 60% in size
How it was run: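 Potency values are Hill-fit AC50s for decreases in intracellular ATP (CellTiter-Glo luminescence). LYMP2-006 lymphoblastoid cells, 2500 per well, were exposed to compound in complete culture medium for 24 hr at 37 C.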

[9] = Cell Viability - LYMP2-007 (AID 979);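 further: cells exposed to compound for 24 h before reading; nearly all actives have a fitted effect of over 60% in size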
How it was run: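 Human lymphoblastoid cells (2500/well) were plated in complete medium, incubated 5 hr at 37 C, then exposed to compounds for 24 hr at 37 C. Intracellular ATP was read by CellTiter-Glo luminescence after 30 min at room temperature; AC50 from Hill fits.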

[10] = Cell Viability - LYMP2-008 (AID 980); further: nearly all actives have a fitted effect of over 60% in size
How it was run: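 Human lymphoblastoid cells (2500/well) were plated, held 5 hr at 37 C, then exposed to compounds for 24 hr at 37 C in complete medium. Intracellular ATP was read by CellTiter-Glo luminescence; AC50 from Hill-fitted concentration-response.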

[11] = Cell Viability - LYMP2-010 (AID 981); further: nearly all actives have a fitted effect of over 55% in size
How it was run: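 Human lymphoblastoid LYMP2-010 cells (2500/well) were preincubated 5 hr at 37 C, then exposed to compounds for 24 hr at 37 C in complete medium. Intracellular ATP was measured by CellTiter-Glo luminescence after 30 min at room temperature; AC50 from Hill-fitted concentration-response.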

[12] = Cell Viability - LYMP2-012 (AID 982)
Text: NIH Chemical Genomics Center [NCGC]
NIH Molecular Libraries Screening Centers Network [MLSCN]
National Institutes of Environmental Health Sciences [NIEHS]
National Toxicology Program [NTP]
We have developed a 1536-well cell-based assay for quantitative high throughput screening (qHTS) against a number of cell lines to determine in vitro cytotoxicity of small molecules. This particular assay uses a human lymphoblastoid cell line (LYMP2-012) purchased from Coriell Institute for Medical Research.
NCGC Assay Protocol Summary:
The CellTiter-Glo luminescent cell viability assay (Promega) is a homogeneous method to measure the number of viable cells in culture. The end point readout of this assay is based on quantitation of intracellular ATP, an indicator of metabolic activity, using the luciferase reaction. […]
Using the CellTiter-Glo luminescent cell viability assay, the amount of cellular ATP was measured in the lymphoblastoid cell line with complete culture medium following compound treatment for 24 hours. […] Library compounds were measured for their ability to cause acute toxicity in the cell line, as reflected by a decrease in intracellular ATP levels, in a concentration-dependent manner. […] AC50 values were determined from concentration-response data modeled with the standard Hill equation. […]
8. Detection; Luminescence; Viewlux plate reader […]

[13] = Cell Viability - LYMP2-014 (AID 983); further: series mostly up to about 92 µM; nearly all actives have a fitted effect of over 50% in size
How it was run: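 Human lymphoblastoid cells (2500/well) were pre-incubated 5 hr at 37 C, then exposed to compounds in complete medium for 24 hr at 37 C. Intracellular ATP was read by CellTiter-Glo luminescence after 30 min at room temperature; AC50 from Hill fits.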

[14] = Cell Viability - LYMP2-016 (AID 984); further: nearly all actives have a fitted effect of over 55% in size
How it was run: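 Cytotoxicity was scored by luminescent ATP content (CellTiter-Glo) after 24 h compound exposure at 37 C of a human lymphoblastoid line at 2500 cells/well. Concentration-response data were fitted to the Hill equation for AC50.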

[15] = Cell Viability - LYMP2-018 (AID 985);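 further: compound exposure lasted 24 hr at 37 °C; nearly all actives have a fitted effect of over 50% in size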
How it was run: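 Human lymphoblastoid cells (2500/well) were pre-incubated 5 hr at 37 C, then exposed to compounds for 24 hr at 37 C in complete medium. Viability was read as intracellular ATP by CellTiter-Glo luminescence; AC50 values came from Hill-equation fits.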

[16] = Cell Viability - LYMP2-020 (AID 986)
How it was run: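 Human lymphoblastoid cells, 2500/well, were pre-incubated 5 hr at 37 C, then exposed to compounds for 24 hr at 37 C in complete medium. Intracellular ATP was read by CellTiter-Glo luminescence, and AC50 was derived by Hill fitting of concentration-response data.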

[17] = Cell Viability - LYMP2-022 (AID 987); further: nearly all actives have a fitted effect of over 55% in size
How it was run: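 Human lymphoblastoid cells, 2500/well, preincubated 5 hr at 37 C, then exposed to compounds over a concentration range for 24 hr at 37 C in complete medium. Viability read as intracellular ATP by CellTiter-Glo luminescence after 30 min at room temperature; AC50 from Hill fits.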

[18] = Cell Viability - LYMP2-024 (AID 988); further: nearly all actives have a fitted effect of over 60% in size
How it was run: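 Human lymphoblastoid cells (2500/well) in complete medium were preincubated 5 hr at 37 C, then exposed to compounds for 24 hr at 37 C. Intracellular ATP was read by CellTiter-Glo luminescence; AC50 from Hill-equation fits of concentration-response data.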

[19] = Cell Viability - LYMP2-026 (AID 989); further: nearly all actives have a fitted effect of over 50% in size
How it was run: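 Human lymphoblastoid cells (2500/well) in complete medium were preincubated 5 hr at 37 C, then exposed to compounds for 24 hr at 37 C. Cellular ATP was read by CellTiter-Glo luminescence; AC50 from Hill-equation fits of concentration-response data.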

[20] = Cell Viability - LYMP1-002 - Assay at 24 hr (AID 993)
How it was run: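 Human lymphoblastoid LYMP1-002 cells, 2500/well in complete medium, were treated with compounds for 24 h at 37 C; intracellular ATP was read by CellTiter-Glo luminescence. AC50 values came from Hill-equation fits of qHTS concentration-response data.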

Sequence of Alpha-galactosidase A (Homo sapiens) (P06280 whole entry, looked up): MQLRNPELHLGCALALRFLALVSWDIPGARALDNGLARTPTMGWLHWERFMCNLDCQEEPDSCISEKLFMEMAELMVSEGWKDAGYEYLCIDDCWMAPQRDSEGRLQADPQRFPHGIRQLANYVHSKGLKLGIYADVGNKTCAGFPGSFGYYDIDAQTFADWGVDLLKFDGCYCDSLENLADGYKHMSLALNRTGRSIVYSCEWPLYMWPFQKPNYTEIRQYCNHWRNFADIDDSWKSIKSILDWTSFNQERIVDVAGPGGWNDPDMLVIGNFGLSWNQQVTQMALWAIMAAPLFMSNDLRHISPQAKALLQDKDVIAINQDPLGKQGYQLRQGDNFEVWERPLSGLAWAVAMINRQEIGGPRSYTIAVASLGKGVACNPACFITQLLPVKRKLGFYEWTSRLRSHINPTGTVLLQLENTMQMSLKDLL

O=C1Nc2ccc(I)cc2/C1=C/c1cc(Br)c(O)c(Br)c1
outcome [1]: inactive

O=C(O)c1cc2cc(F)ccc2[nH]1
outcome [1]: inactive

O=[N+]([O-])c1cccc2cn[nH]c12
outcome [1]: inactive

CC(C)(CO)Cc1cc(C(C)(C)C)c(O)c(C(C)(C)C)c1
outcome [1]: inactive

c1ccc2nc(C3=NCCN3)ccc2c1
outcome [1]: inactive

Cc1cc2c(cc1Cl)N(C(=O)Nc1ccnc3ccccc13)CC2
outcome [1]: inactive

O=C(O)c1cc(=O)cc(C(=O)O)[nH]1
outcome [1]: inactive

N=C(N)SCCc1cnc[nH]1
outcome [1]: inactive

CCCc1c(-c2ccc(O)cc2)nn(-c2ccc(O)cc2)c1-c1ccc(O)cc1
outcome [1]: inactive

O=S(=O)(c1cccc2c(Cl)cccc12)N1CCCNCC1
outcome [1]: inactive

O=c1[nH]c(=O)c2nc3ccccc3nc2[nH]1
outcome [1]: inactive

CN1CCN(c2nc3cc(C(F)(F)F)ccc3n3cccc23)CC1
outcome [1]: inactive

NC/C=C\C(=O)O
outcome [1]: inactive

N[C@@H](Cc1c[nH]c2ccccc12)C(=O)O
outcome [1]: inactive

NC1(C(=O)O)CC1
outcome [1]: inactive

Nc1ccc(N2C(=O)c3ccccc3C2=O)c(Cl)c1
outcome [1]: inactive

COc1ccccc1N1CCN(CCCNc2c(C)c(=O)n(C)c(=O)n2C)CC1
outcome [1]: inactive

NCCNS(=O)(=O)c1cccc2c(Cl)cccc12
outcome [1]: inactive

NCCCCN=C(N)N
outcome [1]: inactive

CN(C)S(=O)(=O)c1ccc2c(c1)/C(=C/c1cc3c([nH]1)CCCC3)C(=O)N2
outcome [1]: inactive

CCN(CC)CCCCCCCCOC(=O)c1cc(OC)c(OC)c(OC)c1
outcome [1]: inactive

CC(=O)NNC(=O)N1Cc2ccccc2Oc2ccc(Cl)cc21
outcome [1]: inactive

NC(N)=NC(N)=Nc1cccc(Cl)c1
outcome [1]: inactive

CCN(CC)CCOC(=O)c1cc(Cl)c(N)cc1OC
outcome [1]: inactive

O=[N+]([O-])c1cccc2c(Br)[nH]nc12
outcome [1]: inactive

COc1cc(CC(=O)O)ccc1O
outcome [1]: inactive

O=C1Cc2c([nH]c3ccc(Br)cc23)-c2ccccc2N1
outcome [1]: inactive

Clc1nccc2c1ccc1ccccc12
outcome [1]: inactive

Oc1ccc(Cn2cc[nH]c2=S)cc1
outcome [1]: inactive

CCCCCCC/C=C\CCCCCCCCC(=O)O
outcome [1]: inactive

CCN(c1nc(N)c(C(=O)N=C(N)N)nc1Cl)C(C)C
outcome [1]: inactive

O=C(O)C1=CCCN(CCON=C(c2ccccc2)c2ccccc2)C1
outcome [1]: inactive

CC(=O)C(C)=O
outcome [2]: inactive | outcome [3]: inactive | outcome [4]: inactive | outcome [5]: inactive | outcome [6]: inactive | outcome [7]: inactive | outcome [8]: inactive | outcome [9]: inactive | outcome [10]: inactive | outcome [11]: inactive | outcome [12]: inactive | outcome [13]: inactive | outcome [14]: inactive | outcome [15]: inactive | outcome [16]: inactive | outcome [17]: inactive | outcome [18]: inactive | outcome [19]: inactive | outcome [20]: inactive

Nc1nc2ccc(Cl)cc2c2nc(-c3ccco3)nn12
outcome [1]: inactive

O=C(O)c1ccccc1Nc1cccc(OCc2ccc3ccccc3n2)c1
outcome [1]: inactive

CCCCCCCC/C=C\CCCCCCCC(=O)NCCc1ccc(O)c(O)c1
outcome [1]: inactive

O=C(O)C1=CCCNC1
outcome [1]: inactive

CCCCOC(=O)NS(=O)(=O)c1sc(CC(C)C)cc1-c1ccc(Cn2c(CC)nc3c(C)cc(C)nc32)cc1
outcome [1]: inactive

NC(=O)c1ccccc1
outcome [2]: inactive | outcome [3]: inactive | outcome [4]: inactive | outcome [5]: inactive | outcome [6]: inactive | outcome [7]: inactive | outcome [8]: inactive | outcome [9]: inactive | outcome [10]: inactive | outcome [11]: inactive | outcome [12]: inactive | outcome [13]: inactive | outcome [14]: inactive | outcome [15]: inactive | outcome [16]: inactive | outcome [17]: inactive | outcome [18]: inactive | outcome [19]: inactive | outcome [20]: inactive
